# This is a sample that favours compounds with a hit; in the whole collection about 1.5% have one here.
# Mtb MenB inh – blocks the Mycobacterium tuberculosis MenB enzyme; MenB enzyme assay, absorbance read-out; inhibition, % (no concentration beside the values); 100,000 tested, 0.43% active; in the data active means inhibition above about 21%, passing the limit was not always enough
# Target sequence (P9WNP5 whole entry, looked up): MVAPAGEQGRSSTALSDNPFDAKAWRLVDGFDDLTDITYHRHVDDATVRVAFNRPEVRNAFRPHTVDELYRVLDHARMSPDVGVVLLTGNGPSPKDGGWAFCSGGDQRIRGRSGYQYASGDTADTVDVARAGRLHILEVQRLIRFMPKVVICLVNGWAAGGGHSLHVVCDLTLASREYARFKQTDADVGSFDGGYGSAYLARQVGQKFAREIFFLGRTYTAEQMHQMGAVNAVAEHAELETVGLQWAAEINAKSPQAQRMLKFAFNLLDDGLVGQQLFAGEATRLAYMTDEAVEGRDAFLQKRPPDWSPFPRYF
# MbtI inh – MbtI salicylate synthase inhibition. P9WFX0. purified MbtI enzyme, fluorescence intensity read-out. inhibition, % (concentration not given with the values). 100,000 tested, 0.89% active; in the data active means inhibition mostly above about 56%, no sharp cut-off; inactive means mostly below about 77%
# Polio RdRp inh – poliovirus RNA polymerase inhibition; % elongation, % (compound at 16.7 µg/mL); poliovirus polymerase elongation, fluorescence polarization; hits give low values; 150,000 tested, 0.66% active; in the data active means % elongation below about 90%
# A number is an active result; i = inactive; nt = no result given.
SMILES,Mtb MenB inh,MbtI inh,Polio RdRp inh
Cc1nc(C)c(/C(O)=C/c2nc3cc(Cl)ccc3oc2=O)o1,i,i,i
CCOC(=O)c1c(-c2cccs2)csc1NC(=O)c1ccccc1,i,i,i
COc1ccccc1CNC(=O)CSc1ncc2c(n1)-c1cc(Cl)ccc1N(Cc1ccccc1)S2(=O)=O,nt,nt,-5.0
CCOC(=O)N1CCN(C(=O)c2cc3c(=O)n(CC)c4ccccc4c3s2)CC1,i,i,i
CCN(CC)c1ccc(NC(=O)Nc2ccc(Cl)cc2)cc1,i,i,i
COC(=O)c1c(-c2cccs2)csc1NC(=O)c1ccc(C(C)(C)C)cc1,nt,nt,77.0
Nc1nc2c(s1)CCc1c-2cnn1-c1ccccc1,i,nt,42
COC(=O)c1ccsc1N1C(=O)C=CC1=O,i,94,nt
COC(=O)c1ccccc1-c1ccc(-c2nc3sc4c(c3c(=O)[nH]2)CCCC4)o1,i,i,i
CC1CCN(C(c2nnnn2Cc2ccccc2)C(C)C)CC1 (stereo unspecified),i,i,i
CCOC(=O)CN1CC23C=CC(O2)C(C(=O)NCc2ccc(OC)cc2)C3C1=O (stereo unspecified),i,i,i
CCc1ccc(CNCc2cccs2)cc1,i,i,i
Cc1cc(C)n(/N=C2/C(=O)Nc3ccc(Br)cc32)c(=O)c1C#N,i,i,i
CN(C)S(=O)(=O)c1ccc(C(=O)NCCN2C(=O)CSC2=O)cc1,i,i,i
Cc1ccc(S(=O)(=O)NCCSc2cc(C(F)(F)F)nc3ccccc23)cc1,i,i,i
Cc1ccc(C)c(Cn2nc3nc(C)nc(N4CCC(CNC(=O)OC(C)(C)C)CC4)c3n2)c1,i,i,i
COc1ccccc1CN(C)C(=O)CN1CCN(C/C=C/c2ccccc2)CC1,i,i,i
O=C(Nc1ccc(Cl)cc1Cl)c1c(O)c2c(n(Cc3ccco3)c1=O)CCCC2,i,nt,i
Fc1ccc(C(c2nnnn2C2CCCC2)N(Cc2ccccc2)Cc2ccco2)cc1 (stereo unspecified),i,i,i
CC1CC(C)(C)N(C=O)c2ccccc21 (stereo unspecified),i,i,i
COc1ccccc1NC(=O)N(CC#N)c1ccccc1,i,i,i
Cn1ncc2c(N3CCCCC3)nc(N3CCCC3)nc21,i,i,i
CC(C)(C)NCC(O)c1ccccc1Cl (stereo unspecified),55,i,i
O=C1CC2(Oc3ccccc3O2)C(=O)NN1,i,i,i
CC(C)(C)/C(O)=C/c1nc2ccccc2oc1=O,64,i,i
SMILES,Mtb MenB inh,MbtI inh,Polio RdRp inh
O=C(CC12CC3CC(CC(C3)C1)C2)NCC(=O)N1CCCC1,i,i,86
CCCCN(Cc1ccccc1)C(=O)C1CCN(Cc2cccc(O)c2)CC1,i,nt,i
CCOc1ccc(N=C2NC(=O)C(CC(=O)NC(N)=O)S2)cc1 (stereo unspecified),i,i,nt
CC1=C(C)C(=O)C(NCc2ccccn2)=CC1=O,i,i,66
O=C(COC(=O)c1cccc(I)c1)c1ccc(-n2nncc2-c2ccco2)cc1,i,i,i
CCCCN(C)C(=O)C1CCN(Cc2ccc(OCC)cc2)CC1,i,nt,45
O=C(O)C(C(=O)/C=C/c1ccccc1)=C1SCS1,i,89,i
Cc1cc2ccccc2n1-c1ccc(C(=O)NC2CCCC2)s1,i,i,i
O=C(NCc1n[nH]c(=O)c2ccccc12)c1ccco1,i,i,i
O=C(CSc1nnc(COc2ccccc2)o1)N1CCc2ccccc21,i,i,i
Cc1ccc2c(CC(=O)NCc3ccccc3)coc2c1C,nt,nt,1.0
c1ccc2oc(SCCSc3nc4ccccc4o3)nc2c1,i,nt,i
Oc1c(Cl)cc(Cl)cc1/C=N/NCCc1ccccn1,i,i,i
O=C1NC(=S)S/C1=C1\OC(=O)c2ccccc21,i,i,i
CCOC(=O)c1noc(NC(=O)c2ccc(C(F)(F)F)cc2)c1-c1ccccc1,i,i,i
CCOC(=O)Cn1cnc2sc(C(=O)OCC)c(C)c2c1=O,48,i,i
CSc1cccc(NC(=S)N(C)C)c1,i,74,i
On1ccccc1=S,i,92.2,i
CCc1cc(=O)oc2c(CN(C)C)c(O)c(Cl)cc12,i,i,i
O=C(O)c1ccccc1S(=O)(=O)N1CCCCC1,i,i,i
Cc1ccc(C(=O)Nc2ccccc2C)cc1,i,i,i
CN(C)C(=S)Nc1ccc2c(c1)OCO2,i,92,i
O=C(SC1=NCCc2ccccc21)c1ccccc1,i,i,i
C=CCN1C(=O)/C(=C/c2ccco2)C(=O)NC1=S,i,86,i
O=C(O)c1nc(-c2ccccc2)cc(-c2ccccc2)n1,34.5,i,i
SMILES,Mtb MenB inh,MbtI inh,Polio RdRp inh
CC1(C)C(=O)NC(=O)N1C(=O)c1ccccc1,i,i,i
O=C(O)CN1CCCCC1,31,i,i
COCCN(Cc1ccco1)C(=O)c1noc2c1COc1ccc(C)cc1-2,i,i,i
COC(=O)c1ccsc1NC(=O)c1cccc(C)c1,i,i,i
CN1CCC(N(Cc2ccco2)C(=O)c2cc3sccc3n2Cc2ccccc2)CC1,i,i,i
N/C(=N\O)c1ccncc1,i,i,i
Cc1ccc(Cc2c[nH]c(=S)s2)cc1,i,90,i
O=C1CSc2ccc(C(=O)OCC(=O)N3CCCc4ccccc43)cc2N1,i,60,i
CCOC(=O)c1c(C)oc(NC(=O)COc2ccc(Cl)cc2Cl)c1C#N,i,i,nt
CN(Cc1nc2ccccc2c(=O)[nH]1)C(=O)COc1ccc2c(c1)CCC2,i,i,55
O=C(Oc1ccccc1C(=S)N1CCOCC1)c1ccccc1,i,i,i
CC(C)=NNC(=O)CNc1ccccc1Cl,i,i,i
CCOC(=O)c1c(NC(=O)COc2ccc(Cl)cc2C)sc2c1CCCCC2,nt,nt,i
Cc1ccc(S(=O)(=O)N(C)CC(=O)OCc2nc3ccc(Cl)cc3n2CCO)cc1,i,i,i
O=C(CSc1ncnc2[nH]ncc12)c1ccccc1,i,i,i
COc1cccc(COCC(O)CN2CCC(C(N)=O)CC2)c1 (stereo unspecified),i,99,i
Cc1ccc(OC(=O)CSc2nnc(-c3ccco3)n2-c2ccccc2)cc1,i,i,i
O=C(OCC(=O)N1CCCc2ccccc21)c1ccccc1,nt,i,i
CN(C(=O)CSc1nncn2c1cc1sccc12)c1ccccc1,33,i,i
COCCN1C(=O)c2ccccc2C1=O,i,i,i
CC(=O)Oc1ccccc1C(=O)N(C)C,i,nt,i
O=C(CC1Sc2ccccc2NC1=O)OCn1nnc2ccccc2c1=O (stereo unspecified),i,i,i
Cc1ccc(NC(=O)CSc2nc(C)cc(C)c2C#N)cc1,40,i,i
O=S(=O)(Cc1ccccc1)NNc1ccccc1,i,i,i
Cc1ccsc1C(=O)Oc1ccc(F)cc1,nt,i,i
SMILES,Mtb MenB inh,MbtI inh,Polio RdRp inh
CCC(C)NC(=O)Cn1ncc2c(=O)oc3ccc(C)cc3c21 (stereo unspecified),i,i,i
CCOC(=O)c1c(-c2ccccc2)n2c3c(cccc13)SCC2,i,i,i
CCc1c(CN2CCN(c3cccc(C)c3C)CC2)csc1C,nt,nt,56
Cc1cc(C[n+]2nc(-c3ccccc3)sc2N)c2ncccc2c1,nt,i,i
Cc1cc(C)c(C#N)c(SCC(=O)Nc2ccccc2C#N)n1,nt,nt,i
O=C(/C=N/O)Nc1ccc2c(c1)OCO2,i,i,i
CCn1c(=NC(C)=O)sc2ccccc21,i,i,i
Oc1ccccc1C(=S)N1CCN(C(=S)c2ccccc2O)CC1,i,93.7,i

# Bioassay records as filed in PubChem.
